Legend:
[1] = molecular target: Focal adhesion kinase 1 (Homo sapiens) (UniProt Q05397); conditions: at 10 µM
[2] = molecular target: Fibroblast growth factor receptor 1 (Homo sapiens) (UniProt P11362); conditions: at 1 µM
[3] = molecular target: Fibroblast growth factor receptor 1 (Homo sapiens) (UniProt P11362); conditions: at 10 µM
[4] = molecular target: Fibroblast growth factor receptor 3 (Homo sapiens) (UniProt P22607); conditions: at 10 µM
[5] = molecular target: Fibroblast growth factor receptor 4 (Homo sapiens) (UniProt P22455); conditions: at 10 µM
[6] = molecular target: Tyrosine-protein kinase Fer (Homo sapiens) (UniProt P16591); conditions: at 1 µM
[7] = molecular target: Tyrosine-protein kinase Fer (Homo sapiens) (UniProt P16591); conditions: at 10 µM
[8] = molecular target: Vascular endothelial growth factor receptor 1 (Homo sapiens) (UniProt P17948); conditions: at 1 µM
[9] = molecular target: Vascular endothelial growth factor receptor 1 (Homo sapiens) (UniProt P17948); conditions: at 10 µM
[10] = molecular target: Receptor-type tyrosine-protein kinase FLT3 (Homo sapiens) (UniProt P36888); conditions: at 10 µM
Sequence of Receptor-type tyrosine-protein kinase FLT3 (Homo sapiens) (P36888 whole entry): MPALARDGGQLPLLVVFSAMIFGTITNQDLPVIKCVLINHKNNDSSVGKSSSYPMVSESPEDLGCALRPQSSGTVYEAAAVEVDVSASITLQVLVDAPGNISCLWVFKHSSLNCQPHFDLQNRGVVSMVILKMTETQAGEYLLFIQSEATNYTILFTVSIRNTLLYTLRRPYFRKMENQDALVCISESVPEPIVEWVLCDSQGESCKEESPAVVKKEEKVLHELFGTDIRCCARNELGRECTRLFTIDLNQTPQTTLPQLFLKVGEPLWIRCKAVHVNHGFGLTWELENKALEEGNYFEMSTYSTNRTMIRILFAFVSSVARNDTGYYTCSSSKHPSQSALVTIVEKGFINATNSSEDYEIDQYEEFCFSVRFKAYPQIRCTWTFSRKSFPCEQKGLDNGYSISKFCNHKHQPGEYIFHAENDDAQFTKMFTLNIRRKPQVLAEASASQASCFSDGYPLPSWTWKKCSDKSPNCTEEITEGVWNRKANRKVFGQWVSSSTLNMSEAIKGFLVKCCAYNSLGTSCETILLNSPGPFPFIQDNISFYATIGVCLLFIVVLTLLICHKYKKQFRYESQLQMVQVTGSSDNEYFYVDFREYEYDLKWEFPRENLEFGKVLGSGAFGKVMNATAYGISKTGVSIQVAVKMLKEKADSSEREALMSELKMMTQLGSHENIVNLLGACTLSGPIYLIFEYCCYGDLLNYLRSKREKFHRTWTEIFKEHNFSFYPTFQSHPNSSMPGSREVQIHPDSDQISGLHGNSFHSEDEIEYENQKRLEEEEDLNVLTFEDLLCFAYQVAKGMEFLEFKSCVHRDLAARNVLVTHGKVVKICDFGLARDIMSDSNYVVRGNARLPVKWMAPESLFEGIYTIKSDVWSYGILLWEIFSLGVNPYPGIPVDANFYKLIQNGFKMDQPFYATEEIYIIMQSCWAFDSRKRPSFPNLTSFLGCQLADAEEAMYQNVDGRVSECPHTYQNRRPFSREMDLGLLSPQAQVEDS

[11] = molecular target: Vascular endothelial growth factor receptor 3 (Homo sapiens) (UniProt P35916); conditions: at 1 µM
Sequence of Vascular endothelial growth factor receptor 3 (Homo sapiens) (P35916 whole entry): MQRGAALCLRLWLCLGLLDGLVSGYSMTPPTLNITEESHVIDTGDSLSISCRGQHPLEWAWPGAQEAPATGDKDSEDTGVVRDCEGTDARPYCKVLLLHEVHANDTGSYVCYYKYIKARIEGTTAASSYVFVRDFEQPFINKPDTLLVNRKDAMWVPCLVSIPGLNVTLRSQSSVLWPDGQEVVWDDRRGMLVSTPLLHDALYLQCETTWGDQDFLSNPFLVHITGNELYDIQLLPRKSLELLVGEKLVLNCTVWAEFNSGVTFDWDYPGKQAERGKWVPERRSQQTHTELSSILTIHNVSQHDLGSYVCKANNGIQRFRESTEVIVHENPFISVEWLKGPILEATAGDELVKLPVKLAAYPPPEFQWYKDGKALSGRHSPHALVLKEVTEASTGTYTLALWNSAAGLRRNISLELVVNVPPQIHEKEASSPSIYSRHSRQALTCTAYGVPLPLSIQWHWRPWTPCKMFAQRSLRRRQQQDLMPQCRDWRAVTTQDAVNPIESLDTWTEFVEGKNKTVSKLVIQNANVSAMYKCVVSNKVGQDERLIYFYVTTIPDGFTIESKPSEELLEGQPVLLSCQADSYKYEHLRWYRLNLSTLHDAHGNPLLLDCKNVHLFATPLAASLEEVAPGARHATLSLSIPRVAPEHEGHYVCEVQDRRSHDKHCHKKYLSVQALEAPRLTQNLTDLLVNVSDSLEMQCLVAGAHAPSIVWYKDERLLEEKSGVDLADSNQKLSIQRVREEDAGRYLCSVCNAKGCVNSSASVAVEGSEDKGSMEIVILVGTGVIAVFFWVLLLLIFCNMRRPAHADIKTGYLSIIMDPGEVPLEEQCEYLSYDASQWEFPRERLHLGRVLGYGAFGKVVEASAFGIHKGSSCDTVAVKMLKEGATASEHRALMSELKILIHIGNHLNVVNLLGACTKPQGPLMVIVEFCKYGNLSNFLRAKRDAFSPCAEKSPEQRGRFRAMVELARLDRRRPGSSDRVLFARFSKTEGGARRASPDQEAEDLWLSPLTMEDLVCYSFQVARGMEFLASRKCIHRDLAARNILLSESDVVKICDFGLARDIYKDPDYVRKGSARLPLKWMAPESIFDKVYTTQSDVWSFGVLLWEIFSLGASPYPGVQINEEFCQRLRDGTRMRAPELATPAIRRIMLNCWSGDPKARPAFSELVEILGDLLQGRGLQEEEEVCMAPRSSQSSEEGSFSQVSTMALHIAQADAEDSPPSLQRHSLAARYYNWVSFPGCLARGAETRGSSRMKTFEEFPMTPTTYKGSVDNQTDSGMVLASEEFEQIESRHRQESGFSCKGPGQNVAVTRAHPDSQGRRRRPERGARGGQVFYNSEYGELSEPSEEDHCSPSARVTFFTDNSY

[12] = molecular target: Fibroblast growth factor receptor 2 (Homo sapiens) (UniProt P21802); conditions: at 1 µM
[13] = molecular target: Fibroblast growth factor receptor 2 (Homo sapiens) (UniProt P21802); conditions: at 10 µM
[14] = molecular target: Tyrosine-protein kinase Fes/Fps (Homo sapiens) (UniProt P07332); conditions: at 1 µM
[15] = molecular target: Tyrosine-protein kinase Fes/Fps (Homo sapiens) (UniProt P07332); conditions: at 10 µM
[16] = molecular target: Tyrosine-protein kinase Fgr (Homo sapiens) (UniProt P09769); conditions: at 1 µM
[17] = molecular target: Tyrosine-protein kinase Fgr (Homo sapiens) (UniProt P09769); conditions: at 10 µM
[18] = molecular target: Receptor-type tyrosine-protein kinase FLT3 (Homo sapiens) (UniProt P36888); conditions: at 1 µM
[19] = molecular target: Fibroblast growth factor receptor 3 (Homo sapiens) (UniProt P22607); conditions: at 1 µM
[20] = molecular target: Fibroblast growth factor receptor 4 (Homo sapiens) (UniProt P22455); conditions: at 1 µM

Sequence of Focal adhesion kinase 1 (Homo sapiens) (Q05397 2-1052 limits assumed): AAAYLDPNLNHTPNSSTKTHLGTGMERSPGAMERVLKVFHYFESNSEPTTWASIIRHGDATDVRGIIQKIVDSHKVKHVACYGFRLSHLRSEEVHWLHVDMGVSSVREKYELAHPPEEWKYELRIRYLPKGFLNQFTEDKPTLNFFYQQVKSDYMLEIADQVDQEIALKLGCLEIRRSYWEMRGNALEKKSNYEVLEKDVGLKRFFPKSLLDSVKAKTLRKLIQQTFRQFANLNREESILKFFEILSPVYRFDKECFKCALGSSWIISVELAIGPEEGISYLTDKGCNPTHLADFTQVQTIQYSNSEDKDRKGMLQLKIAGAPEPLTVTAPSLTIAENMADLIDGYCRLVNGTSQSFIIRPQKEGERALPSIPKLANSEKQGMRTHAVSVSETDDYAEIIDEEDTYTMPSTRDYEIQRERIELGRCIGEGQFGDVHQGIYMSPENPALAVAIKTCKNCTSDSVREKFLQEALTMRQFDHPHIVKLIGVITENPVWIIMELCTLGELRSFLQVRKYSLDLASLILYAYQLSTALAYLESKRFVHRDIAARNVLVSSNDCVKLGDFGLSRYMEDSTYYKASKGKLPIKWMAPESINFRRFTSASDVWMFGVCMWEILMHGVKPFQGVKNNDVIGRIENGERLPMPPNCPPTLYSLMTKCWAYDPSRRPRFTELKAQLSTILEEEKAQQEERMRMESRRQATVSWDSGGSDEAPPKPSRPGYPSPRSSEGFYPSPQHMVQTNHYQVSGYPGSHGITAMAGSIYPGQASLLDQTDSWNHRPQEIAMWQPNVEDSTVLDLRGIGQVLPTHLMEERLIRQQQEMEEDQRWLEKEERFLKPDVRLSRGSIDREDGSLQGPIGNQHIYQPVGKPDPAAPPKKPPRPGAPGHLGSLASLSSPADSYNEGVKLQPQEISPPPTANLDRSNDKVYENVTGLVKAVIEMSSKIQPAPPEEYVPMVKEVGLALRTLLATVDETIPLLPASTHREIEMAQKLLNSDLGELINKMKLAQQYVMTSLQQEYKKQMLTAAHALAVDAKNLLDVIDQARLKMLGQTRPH
Sequence of Fibroblast growth factor receptor 1 (Homo sapiens) (P11362 22-822 limits assumed): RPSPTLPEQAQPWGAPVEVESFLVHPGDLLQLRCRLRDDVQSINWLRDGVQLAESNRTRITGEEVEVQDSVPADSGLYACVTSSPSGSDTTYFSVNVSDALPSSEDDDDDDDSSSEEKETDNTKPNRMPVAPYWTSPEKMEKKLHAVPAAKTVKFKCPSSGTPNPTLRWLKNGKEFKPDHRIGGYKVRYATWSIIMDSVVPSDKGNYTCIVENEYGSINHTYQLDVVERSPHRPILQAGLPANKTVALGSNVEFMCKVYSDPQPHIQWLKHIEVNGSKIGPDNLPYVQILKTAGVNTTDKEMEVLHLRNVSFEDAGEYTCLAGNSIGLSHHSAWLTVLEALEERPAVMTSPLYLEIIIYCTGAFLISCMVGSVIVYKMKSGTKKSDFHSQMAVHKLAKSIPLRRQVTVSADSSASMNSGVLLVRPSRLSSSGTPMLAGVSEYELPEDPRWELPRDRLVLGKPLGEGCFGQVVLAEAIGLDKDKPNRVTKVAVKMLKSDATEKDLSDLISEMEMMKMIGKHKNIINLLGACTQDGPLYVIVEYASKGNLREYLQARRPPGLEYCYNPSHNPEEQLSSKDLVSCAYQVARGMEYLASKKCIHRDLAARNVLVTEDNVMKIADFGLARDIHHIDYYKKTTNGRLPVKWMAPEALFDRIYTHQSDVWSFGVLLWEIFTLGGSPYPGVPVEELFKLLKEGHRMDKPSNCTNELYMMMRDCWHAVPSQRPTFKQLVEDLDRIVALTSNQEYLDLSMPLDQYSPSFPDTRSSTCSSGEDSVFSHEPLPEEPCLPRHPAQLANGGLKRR
Sequence of Fibroblast growth factor receptor 3 (Homo sapiens) (P22607 23-806 limits assumed): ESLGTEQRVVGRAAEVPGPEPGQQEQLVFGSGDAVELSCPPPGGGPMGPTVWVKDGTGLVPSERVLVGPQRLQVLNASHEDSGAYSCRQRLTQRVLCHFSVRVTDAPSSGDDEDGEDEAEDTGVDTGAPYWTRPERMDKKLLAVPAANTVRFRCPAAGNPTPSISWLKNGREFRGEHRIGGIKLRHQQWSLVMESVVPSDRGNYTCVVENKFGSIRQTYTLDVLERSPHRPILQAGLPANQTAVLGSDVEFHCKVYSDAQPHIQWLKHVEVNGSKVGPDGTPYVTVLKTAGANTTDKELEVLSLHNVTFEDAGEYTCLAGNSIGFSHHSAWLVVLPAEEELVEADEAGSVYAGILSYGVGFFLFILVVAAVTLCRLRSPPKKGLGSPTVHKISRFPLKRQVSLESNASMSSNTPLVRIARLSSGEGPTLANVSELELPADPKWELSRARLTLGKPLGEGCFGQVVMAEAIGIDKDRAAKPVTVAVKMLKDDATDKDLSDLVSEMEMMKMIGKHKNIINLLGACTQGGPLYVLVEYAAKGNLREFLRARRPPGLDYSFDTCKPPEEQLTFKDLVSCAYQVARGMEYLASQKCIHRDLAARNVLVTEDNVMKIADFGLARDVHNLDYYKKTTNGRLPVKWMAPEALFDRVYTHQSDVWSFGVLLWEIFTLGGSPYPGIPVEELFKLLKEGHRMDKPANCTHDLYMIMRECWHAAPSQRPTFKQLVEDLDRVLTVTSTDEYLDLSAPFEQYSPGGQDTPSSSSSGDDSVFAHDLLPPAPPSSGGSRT

SMILES | residual activity [1] | residual activity [2] | residual activity [3] | residual activity [4] | residual activity [5] | residual activity [6] | residual activity [7] | residual activity [8] | residual activity [9] | residual activity [10] | residual activity [11] | residual activity [12] | residual activity [13] | residual activity [14] | residual activity [15] | residual activity [16] | residual activity [17] | residual activity [18] | residual activity [19] | residual activity [20]
O=C(Nc1ccc(Cl)cc1)c1ccccc1NCc1ccncc1 | 73% | 75% | 10% | 73% | 78% | 131% | 101% | 0% | 2% | 65% | 0% |  |  |  |  |  |  |  |  | 
c1ccc(-c2cnc(Nc3ccc(OCCN4CCCC4)cc3)s2)cc1 | 46% | 59% | 8% |  |  | 111% |  | 4% | 0% | 0% | 2% | 80% | 28% | 123% | 59% | 63% | 11% | 4% |  | 
O=c1cc(N2CCOCC2)oc2c1ccc1ccccc12 | 92% | 109% | 71% |  |  |  | 96% | 98% | 95% | 97% | 94% | 111% | 101% |  | 98% | 107% | 94% | 101% |  | 
COc1cc2nccc(Oc3ccc(NC(=S)NC(=O)c4ccccc4C)cc3)c2cc1OC | 66% | 49% | 8% | 58% | 78% | 70% | 34% | 5% | 0% | 31% | 1% | 84% | 40% | 79% | 36% | 14% | 3% | 75% | 90% | 
Oc1cccc(-c2nc(N3CCOCC3)c3oc4ncccc4c3n2)c1 | 50% | 97% | 78% |  | 99% | 119% | 99% | 91% | 80% | 72% |  | 122% | 123% | 137% |  | 118% | 97% | 89% |  | 
O=C1NC(=O)C(c2c[nH]c3ccccc23)=C1c1c[nH]c2ccccc12 | 44% | 9% | 1% | 4% | 71% |  | 52% | 4% | 1% | 1% | 2% | 37% | 9% |  | 48% | 98% | 60% | 19% | 27% | 
CCN(CC)CCNC(=O)c1c(C)[nH]c(/C=C2\C(=O)Nc3ccc(Cl)cc32)c1C | 4% | 7% | 1% | 1% |  | 79% | 14% | 5% | 0% | -1% | 0% | 14% | 3% | 14% | 2% | 8% | 2% | 1% | 8% | 
Cn1c2ccccc2c2c3c(c4c5ccccc5n(CCC#N)c4c21)CNC3=O | 17% | 7% | 6% |  |  | 4% | 4% | 4% | 4% | 0% | 2% | 53% | 46% |  |  | 41% | 47% | 0% |  | 111%
Cn1sc(=O)n(Cc2ccccc2)c1=O | 61% | 92% | 86% | 126% |  | 90% | 91% | 85% | 73% | 81% | 85% |  |  | 93% | 85% | 90% | 95% | 86% | 135% | 
O=C1C(Cl)=C(N2C(=O)CCC2=O)C(=O)c2ccccc21 | 90% | 118% | 94% |  | 91% | 87% | 91% | 96% | 84% | 87% | 91% | 100% | 89% | 83% | 97% | 94% | 96% | 90% |  | 98%
Cc1cc(C)c(/C=C2\C(=O)Nc3ccccc32)[nH]1 | 9% | 65% | 13% | 68% |  | 100% | 55% | 3% | 0% | 0% | 1% |  |  |  |  | 53% | 30% | 1% | 80% | 124%
O=C1NC(=O)c2c1c1c3ccccc3[nH]c1n1cncc21 | 25% | 41% | 9% | 41% | 80% |  |  | 16% | 3% | 5% | 0% | 72% | 32% | 79% | 56% | 75% | 45% | 18% | 76% | 102%
O=C1Nc2ccc(Cl)cc2/C1=C/c1cc(Cl)c(O)c(Cl)c1 | 58% | 93% | 53% | 62% |  |  |  | 55% | 1% | 1% | 3% | 80% | 39% |  |  | 96% | 42% | 21% | 96% | 
O=C1Cc2c([nH]c3ccc(Br)cc23)-c2ccccc2N1 | 28% | 87% | 32% | 87% | 96% |  |  | 77% | 39% | 34% | 56% |  |  | 63% | 38% |  |  | 65% | 127% | 
NCCNc1ncc(C(N)=O)c(Nc2cccc(C(F)(F)F)c2)n1 | 7% | 113% | 68% |  |  | 102% | 47% |  |  | 5% |  | 100% | 80% | 32% | 3% | 30% | 6% | 50% |  | 
CN(C)S(=O)(=O)c1ccc2c(c1)/C(=C/c1cc3c([nH]1)CCCC3)C(=O)N2 | 8% | 36% | 54% | 90% | 87% | 59% | 68% | 67% | 56% | 41% | 33% | 51% | 30% | 82% | 61% | 21% | 9% | 27% |  | 84%
CC(C)c1nn(-c2c(Cl)cccc2Cl)c2nc(Cc3ccc(OCCO)cc3)[nH]c(=O)c12 | 66% | 70% | 27% | 99% |  | 100% | 95% | 90% | 82% | 81% | 84% | 108% | 86% | 109% | 97% |  | 95% | 81% | 104% | 
CCCCc1c(-c2ccc(OC)cc2)[nH]c2nccnc12 | 49% | 46% | 46% | 114% | 91% | 84% | 91% | 44% | 32% | 30% | 6% | 88% | 60% | 34% | 51% | 61% | 78% | 27% |  | 109%
O=S(=O)(NCCNC/C=C/c1ccc(Br)cc1)c1cccc2cnccc12 | 30% |  | 35% | 80% |  |  | 71% |  | 35% | 46% | 81% |  |  | 75% | 27% |  | 59% |  |  | 
O=C1NC(=O)C(c2cn(CCCn3ccnc3)c3ccccc23)=C1Nc1ccccc1 | 71% | 77% | 17% |  |  | 102% | 52% | 51% | 11% | 0% | 58% | 113% | 57% |  |  |  | 59% | 14% |  | 
CC(C)N(CCC(=O)c1ccc2ccccc2c1)Cc1ccccc1 | 85% | 125% |  |  |  |  | 87% |  |  | 82% |  |  |  |  |  |  |  |  |  | 
NC(=O)c1cccc(-c2cc(Nc3ccc(OC(F)(F)F)cc3)ncn2)c1 | 95% | 96% | 92% |  |  |  |  |  |  | 93% | 90% |  |  | 125% | 99% |  |  | 97% |  | 
O=C(c1cc2cc(O)ccc2[nH]1)c1cc2cc(O)ccc2[nH]1 | 65% | 40% | 5% | 20% |  |  | 55% | 20% | 2% | 0% | 4% | 83% | 24% |  | 28% | 5% | 2% | 0% | 70% | 
Nc1ncnc2c1cnn2-c1ccccc1 | 95% | 127% | 94% | 83% | 97% |  |  | 96% | 88% | 55% | 99% | 96% | 83% |  |  |  | 85% | 95% | 76% | 
NC(=O)Nc1sc(-c2ccc(F)cc2)cc1C(N)=O | 9% | 29% | 5% | 15% | 91% | 83% | 50% | 17% | 2% | 3% | 4% | 50% | 10% | 78% | 24% | 28% | 4% | 22% | 81% | 106%
O=C(c1ccccc1)c1ccc(N2CCOCC2)cc1O | 85% | 98% | 73% |  | 95% | 125% | 97% | 100% | 93% | 53% | 87% |  |  | 116% | 93% |  |  | 83% |  | 116%
CCCCc1c(-c2ccc(O)cc2)[nH]c2nccnc12 | 19% | 41% | 11% |  | 99% | 86% | 81% | 43% | 11% | 6% | 6% | 85% | 59% | 35% | 12% | 57% | 36% | 29% |  | 127%
